The panel holds about 83,000 compounds, 20% with a hit somewhere; the sample as a whole holds those more often.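 Method: cells in 96-well plates; compound added at one concentration; 48 h incubation; percent growth measured; values under 10 scored active.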 Active and inactive are the calls of the source.

This test has as its system HL-60(TB) leukemia. Briefly: NCI-60 one-dose screen, 48 h (100 = growth as untreated, 0 = no growth, -100 = all killed). The note with it: 10 µM unless noted.
In the case of `NCCSSC/C=C\CSSCCN`, the growth was 59.1% (inactive).

With `CCOC(=N)CC(=O)Nc1cccc(C)c1Cl`, the growth is 111% (inactive).

With `COc1ccc(C(=O)Nc2cccc(C3CCc4c(cc(OC)c(OC)c4OC)O3)c2)cc1` (stereo not given), the growth was 10.7% (inactive).

Consider `O=[N+]([O-])c1ccc(O)c2ncccc12`, for which the growth was -4.85% (active).

With `O=C(Nc1cccc(-c2ccc(Cl)c(C(F)(F)F)c2)c1)C1CCN(Cc2cccc3cccnc23)CC1`, the growth was -53.9% (active).

Take `CCOc1nc(-c2ccccc2)cc2c(O)c(C(=O)n3nc(C)cc3C)[nH]c(=O)c12`: the growth was 103% (inactive). To `O=C1NCCS(=O)(=O)/C1=C\C=C\c1cccc(C(F)(F)F)c1` belongs 1.71% (active); to `COc1cc(N=Nc2cc(S(=O)(=O)O)cc3cc(S(=O)(=O)O)cc(O)c23)c(C)cc1N=Nc1c(S(=O)(=O)O)cc2cc(Nc3ccccc3)ccc2c1O`, 93.6% (inactive); to `COc1cc(/C=C/c2nnc(-c3cc(-c4ccccc4)n[nH]3)o2)cc(OC)c1OC`, 75.1% (inactive). As to `Cc1ccc2cc3c(NC(=O)c4cccnc4)nn(C)c3nc2c1`, the growth was 87.8% (inactive).

As for `CC1=NN(c2ccc(S(=O)(=O)O)cc2)C(=O)C1N=Nc1ccc(-c2ccc(N=Nc3ccc(OS(=O)(=O)c4ccc(C)cc4)cc3)c(S(=O)(=O)O)c2)cc1` (stereo not given), the growth is 108% (inactive). To `O=C1OCC2=C1C(c1ccc(Cl)c(Cl)c1)c1cc3c(cc1N2CCO)OCCO3` (stereo not given) belongs -18.9% (active). The value for `O=C(Nc1ccncc1)C(=O)c1cn(S(=O)(=O)c2ccc(Oc3ccccc3)cc2)c2ccccc12` was 70.5% (inactive); that for `COc1ccc(-c2c(-c3ccc(OC)c(O)c3)cnc3ncnn23)cc1` was 106% (inactive); that for `c1ccc(-n2nnnc2-c2cccc3ccccc23)cc1` was -21.8% (active).

For the compound `COc1ccc(/C=N\NC(=O)c2ccc3nc(-c4ccc(Cl)cc4)[nH]c3c2)cc1`, the growth was 96.3% (inactive). To `COc1ccc2oc(=O)cc(Cn3cc(Cn4cnc5c4c(=O)n(C)c(=O)n5C)nn3)c2c1` belongs 107% (inactive); to `O=C1/C(=C/c2ccccc2)SC(=Nc2ccccc2)N1Nc1ccccc1`, -7.82% (active); to `CCCCCOC(=O)c1ccccc1O`, 99.4% (inactive). The value for `COc1ccc2cc(-c3cnc4nonc4n3)ccc2c1` was -12% (active); that for `COc1cc(C(=O)/C=C/c2c(-c3cccs3)nc3sccn23)cc(OC)c1OC` was 1.04% (active). The value for `CCNc1nnc(COc2ccc(CNC(=O)CCCC/C=C/C(C)C)cc2OC)o1` was 98.4% (inactive). Take `COc1ccc(-c2nc(N/N=C/c3cccc(Br)c3)nc(N3CCOCC3)c2C#N)cc1`: the growth is 10.7% (inactive).

`C#Cc1cccc(Nc2nc3ccc([N+](=O)[O-])cc3nc2Nc2cccc(C#C)c2)c1`: the growth is -33.9% (active).

Regarding `O=c1[nH]c(=O)n(C2C[C@@H](O)[C@@H](CO)O2)cc1F` (stereo not given in full), the growth is 27.1% (inactive). The value for `O=C(CNc1nc2ccccc2s1)Nc1ccc(-c2nc3ccccc3s2)cc1` was 99.1% (inactive); that for `CNC(=O)CCN1CCN(CC/C=C2\c3ccccc3Sc3ccc(Cl)cc32)CC1` was 50.2% (inactive); that for `COc1ccccc1-[n+]1cc(-c2ccc(-c3ccccc3)cc2)n2c1CCCCC2` was -27.7% (active). The value for `CC(C)=CCc1cc(O)c(O)c2oc3cc(O)cc(O)c3c(=O)c12` was 103% (inactive). Take `CCC(C)C(N)C(=O)NC(CC(C)C)C(=O)N1CCCC1C(=O)NC(Cc1c[nH]c2ccccc12)C(=O)NC(CCCCN)C(=O)NC(Cc1c[nH]c2ccccc12)C(=O)N1CCCC1C(=O)NC(Cc1c[nH]c2ccccc12)C(=O)NC(Cc1c[nH]c2ccccc12)C(=O)N1CCCC1C(=O)NC(Cc1c[nH]c2ccccc12)C(=O)NC(CCCNC(=N)N)C(=O)NC(CCCNC(=N)N)C(N)=O` (stereo not given): the growth was -2.6% (active). With `C[C@H](C(=O)Nc1ccc(S(N)(=O)=O)cc1)S(=O)(=O)c1ccccc1`, the growth is 101% (inactive). To `OB(O)c1ccsc1-c1nc2ccc3[nH]ncc3c2c2c1CCCC2` belongs 52.2% (inactive); to `Cc1nc(/N=C(\N)NC(=O)Nc2ccccc2Cl)sc1C`, 3.77% (active); to `Cc1ccc(S(=O)(=O)N2CCc3ccc(O)c4c3C2CCc2ccccc2-4)cc1` (stereo not given), 91.3% (inactive). The value for `COc1ccc(CNc2c3ccccc3nc3ccccc23)c(OC)c1` was 36.9% (inactive); that for `Cc1cc(C(=O)Nc2ccc3cc(CN4CCOCC4)ccc3n2)c(C)n1-c1ccccc1` was 14.5% (inactive).

As to `COc1ccc(C2=NN(C(C)=O)C(c3cn(Cc4ccc(Cl)cc4)c4ccccc34)C2)cc1` (stereo not given), the growth was 79.5% (inactive). To `CS(=O)(=O)Nc1cccc(-c2ccc3ncnc(Nc4ccc(F)c(Cl)c4)c3c2)c1` belongs 24.8% (inactive); to `O=[N+]([O-])c1ccc(Sc2nc(Cl)nc(NC3CCCC3)n2)cc1`, -26% [100 µM] (active).

For the compound `COc1ccc(CNC(=O)c2c(C)n([O-])c3cc(F)c(F)cc3[n+]2=O)cc1`, the growth was 101% (inactive).
